± gives the standard deviation of the averaged measurements. Over roughly 33,000 sequences, “E-score (rank enrichment, -0.5 to 0.5)” has its median near -0.0068; the highest 2% begin near 0.24. The entries come from a sample that favours the highest values as a whole.
Test system: muMax20 (Max(13-93) K31hArg/K57hArg, M65Nle)
Assay: PBM 8-mer E-score (E-score (rank enrichment, -0.5 to 0.5)); higher = stronger preferential binding
Method: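 Protein binding microarray (universal PBM chip covering all 10-mers in fixed probe flanks) with chemically synthesized human Max(13-93) bHLH-LZ analogs (not full-length Max) bearing noncanonical residues (hArg, Tha, Aib, Nle at 65) and aromatic Cys staples. Read-out per 8-mer (and its reverse complement): E-score (rank-based enrichment, -0.5 to 0.5) and Z-score of median probe intensity.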

Row | Sequence | PBM 8-mer E-score
1 | GAATAACA | 0.175 ± 0.11
2 | CTATTTAA | 0.0343 ± 0.057
3 | GAGGAGCC | -0.1 ± 0.084
4 | CGATGTGA | -0.012 ± 0.0036
5 | GCATGTCC | 0.00639 ± 0.093
6 | AAATCGAG | 0.0488 ± 0.046
7 | ATGTGTCC | 0.0398 ± 0.026
8 | AATAACAC | 0.122 ± 0.0046
9 | CTGTTATA | 0.179 ± 0.097
10 | ACACGTCT | 0.0471 ± 0.065
11 | ATACAACC | -0.0691 ± 0.073
12 | GCGAACCC | -0.0615 ± 0.025
13 | CATAAATA | 0.318 ± 0.035
14 | AATAATTC | 0.179 ± 0.12
15 | TCTAGCCA | -0.0192 ± 0.021
16 | ATCGCACA | 0.0937 ± 0.045
17 | ATAACTAA | 0.245 ± 0.0085
18 | ACGTGATC | 0.286 ± 0.1
19 | GAAGAGTC | 0.089 ± 0.11
20 | ATGTCACG | 0.297 ± 0.063
21 | GACGTGGC | -0.0512 ± 0.032
22 | CTACAAGC | -0.0802 ± 0.066
23 | ATCCAGCC | -0.09 ± 0.07
24 | CCTGTCCA | -0.131 ± 0.17
25 | TAAGCTGA | 0.0855 ± 0.056

Row | Sequence | PBM 8-mer E-score
26 | CCTTTACA | 0.173 ± 0.094
27 | TATATAAA | 0.304 ± 0.05
28 | ATAGTTAC | 0.181 ± 0.06
29 | GCGAATCA | -0.157 ± 0.067
30 | AAATCGTA | 0.248 ± 0.024
31 | CTAGGCGA | -0.155 ± 0.071
32 | AGCGTGGA | 0.045 ± 0.011
33 | CGTCCTGC | -0.0779 ± 0.08
34 | CGCGACCA | -0.136 ± 0.0046
35 | GTATAGTA | 0.227 ± 0.0046
36 | GCAGATCA | -0.15 ± 0.0073
37 | TCGAGAGA | -0.0503 ± 0.027
38 | ATGTGATA | 0.24 ± 0.12
39 | ATAATATC | 0.257 ± 0.035
40 | CTCTGCTA | -0.193 ± 0.028
41 | CTCAAATA | 0.0362 ± 0.0096
42 | ACATGAGT | 0.0854 ± 0.027
43 | ACATGTCG | 0.189 ± 0.086
44 | AAAATCAA | 0.0939 ± 0.085
45 | AAAAACGC | 0.0604 ± 0.015
46 | CTACTTAA | 0.09273 ± 0.00059
47 | TAATTTGA | 0.0569 ± 0.0096
48 | ATGTAAAG | 0.244 ± 0.038
49 | ACACATAA | 0.265 ± 0.041
50 | CCCAAATA | 0.176 ± 0.061

Row | Sequence | PBM 8-mer E-score
51 | ATGATAGC | 0.2152 ± 0.0016
52 | ACTTTGAT | 0.142 ± 0.062
53 | GATGATTA | 0.0475 ± 0.008
54 | CCCTTGTA | 0.0442 ± 0.13
55 | CACGTGGG | 0.447 ± 0.062
56 | ACTAGAGG | 0.113 ± 0.047
57 | ATGCCCGG | -0.241 ± 0.076
58 | TAAAAACA | 0.171 ± 0.018
59 | ACATCATG | 0.07 ± 0.031
60 | ACCCAGAC | -0.109 ± 0.007
61 | AATATTCA | 0.259 ± 0.0058
62 | ATGATTAA | 0.169 ± 0.049
63 | ACTATTAC | 0.0842 ± 0.022
64 | GCGTGACC | 0.0743 ± 0.024
65 | CCACGTTA | 0.246 ± 0.059
66 | ATACATCA | 0.21 ± 0.061
67 | AAACATAG | 0.126 ± 0.018
68 | GCATGGTA | 0.142 ± 0.082
69 | AATAGGGG | 0.0563 ± 0.032
70 | CGGTTTTC | 0.00594 ± 0.054
71 | GGACGGAA | -0.0931 ± 0.17
72 | AATATACT | 0.215 ± 0.043
73 | ATTCTTTC | 0.176 ± 0.02
74 | TACGTGGA | 0.0197 ± 0.044
75 | ACATCTAG | -0.0494 ± 0.021

Row | Sequence | PBM 8-mer E-score
76 | ACCATATA | 0.278 ± 0.042
77 | ATAACATG | 0.199 ± 0.064
78 | ACTACACA | 0.315 ± 0.053
79 | ACTACAAC | 0.268 ± 0.024
80 | CTGATTAA | 0.0981 ± 0.079
81 | TCGTGCAA | 0.0413 ± 0.0064
82 | AGCTCCTA | -0.251 ± 0.015
83 | ATAAAGAG | 0.181 ± 0.089
84 | ACTTGATC | -0.00466 ± 0.064
85 | AACGTGCA | 0.225 ± 0.0061
86 | AATCAGCG | -0.0368 ± 0.011
87 | ACCACGTC | 0.0772 ± 0.1
88 | ACATTAAC | 0.175 ± 0.0064
89 | GCGTGGTA | 0.148 ± 0.095
90 | CATACACA | 0.221 ± 0.047
91 | CTACCGCC | -0.156 ± 0.014
92 | TCTGACAA | -0.0236 ± 0.026
93 | AGCACTCG | -0.199 ± 0.078
94 | ACTTTCTC | 0.0328 ± 0.03
95 | CACATATA | 0.325 ± 0.081
96 | ACCGACCA | 0.0471 ± 0.002
97 | CCTTTACG | 0.24 ± 0.01
98 | CAACAAAA | 0.0937 ± 0.037
99 | CAGATATA | 0.0469 ± 0.045
100 | ACAATACC | 0.237 ± 0.02

Row | Sequence | PBM 8-mer E-score
101 | AACATACT | 0.0528 ± 0.0084
102 | CTACAAAA | 0.0991 ± 0.063
103 | ACACTCGG | -0.0657 ± 0.025
104 | ACTATGGC | -0.0571 ± 0.07
105 | GAAAAAAA | 0.255 ± 0.013
106 | CCGCGAGG | -0.191 ± 0.082
107 | ACCCCGTC | -0.138 ± 0.05
108 | ATTTATTC | 0.241 ± 0.046
109 | AAGTGGAT | 0.00777 ± 0.081
110 | CAAACACG | 0.292 ± 0.006
111 | CTAATCAG | -0.0349 ± 0.028
112 | AACCCCAA | 0.259 ± 0.015
113 | CATATATG | 0.259 ± 0.017
114 | AAATTATA | 0.173 ± 0.054
115 | CACCCCAA | 0.206 ± 0.015
116 | CATATAAA | 0.329 ± 0.056
117 | ATGTAACA | 0.244 ± 0.057
118 | ATACACAC | 0.208 ± 0.053
119 | GCATAAGA | 0.107 ± 0.021
120 | AACCCGCC | -0.0715 ± 0.029
121 | AGAAAAAA | 0.231 ± 0.056
122 | GATAGAGC | -0.15 ± 0.001
123 | AGTATATC | -0.038 ± 0.059
124 | AAGTCCCA | 0.0496 ± 0.017
125 | CTCTAACC | -0.0244 ± 0.061

Row | Sequence | PBM 8-mer E-score
126 | CTATCTAA | 0.0704 ± 0.073
127 | TCAATAAA | 0.114 ± 0.043
128 | GAATCACA | -0.0241 ± 0.022
129 | ACATATGC | 0.105 ± 0.011
130 | GTTGTATA | 0.249 ± 0.025
131 | CGGATGCC | -0.075 ± 0.079
132 | CATAATAG | 0.229 ± 0.017
133 | CCAACCAG | -0.16 ± 0.022
134 | CTAACTAA | 0.00786 ± 0.039
135 | AAAGCTGA | 0.275 ± 0.086
136 | AGTGTGAG | 0.163 ± 0.14
137 | CCAGTCCA | -0.0788 ± 0.061
138 | ATAACTAG | 0.0985 ± 0.14
139 | GGACTGTA | 0.00313 ± 0.055
140 | TAAAAAAA | 0.159 ± 0.11
141 | CCATAGAC | -0.0388 ± 0.035
142 | AATATAGT | 0.219 ± 0.013
143 | AAACTTGA | 0.241 ± 0.0031
144 | TGGGTTAA | 0.053 ± 0.046
145 | CGGACAGC | -0.13 ± 0.064
146 | AATCACGA | 0.00734 ± 0.13
147 | GTGCATCA | 0.145 ± 0.039
148 | GAAGCTTA | 0.129 ± 0.018
149 | CCGTGCTA | -0.0534 ± 0.02
150 | CTACTATC | 0.132 ± 0.0082

Row | Sequence | PBM 8-mer E-score
151 | AAATCGCG | -0.0409 ± 0.032
152 | AGCTGGGC | -0.0998 ± 0.075
153 | ATATTAAT | 0.238 ± 0.075
154 | AGACGGGA | -0.0877 ± 0.053
155 | AAGATGTA | 0.237 ± 0.094
156 | CTATTAAA | 0.159 ± 0.025
157 | GGGCCCCC | -0.386 ± 0.075
158 | TGCCTGAA | -0.00136 ± 0.071
159 | CAGTGCAG | -0.189 ± 0.011
160 | ATCACCAG | -0.0679 ± 0.034
161 | ATATGGGG | 0.0664 ± 0.016
162 | TGTTAAAA | 0.154 ± 0.061
163 | GTACAAGA | 0.119 ± 0.012
164 | AAGAGCAC | 0.00129 ± 0.0028
165 | TTAATAAA | 0.238 ± 0.028
166 | ACTATGCG | 0.16 ± 0.042
167 | ACGTGCGG | 0.105 ± 0.078
168 | AATATTAA | 0.304 ± 0.025
169 | GACGCTAA | -0.13 ± 0.072
170 | AATCAGCT | 0.298 ± 0.065
171 | AGTGTGCG | -0.149 ± 0.0092
172 | ATAAAAAC | 0.109 ± 0.079
